Screening results deposited in PubChem by National Center for Advancing Translational Sciences (NCATS).
Gal4-VP16 FLuc: Gal4-VP16 reporter inhibition counter-screen. Drosophila S2 Gal4-VP16 UAS-luciferase, luminescence, 20 h. Potency, µM (titrated, usually from 53.6 µM), hits mostly inhibitors. AID 2546. 3.5% of 310,000 active;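 further: Gal4-VP16 expression switched on by copper sulfate through the metallothionein promoter; nearly all actives have a fitted effect of over 50% in size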
RORgamma inh: blocks mouse ROR gamma transcriptional activity; P51450; Drosophila S2 Gal4-RORgamma UAS-luciferase reporter, 20 h; 5.4% of 310,000 active; Potency, µM (series often up to 53.6 µM), most hits filed as inhibitors; further: nearly all actives have a fitted effect of over 60% in size
Target sequence (P51450 whole entry, looked up, the tested form may be a part): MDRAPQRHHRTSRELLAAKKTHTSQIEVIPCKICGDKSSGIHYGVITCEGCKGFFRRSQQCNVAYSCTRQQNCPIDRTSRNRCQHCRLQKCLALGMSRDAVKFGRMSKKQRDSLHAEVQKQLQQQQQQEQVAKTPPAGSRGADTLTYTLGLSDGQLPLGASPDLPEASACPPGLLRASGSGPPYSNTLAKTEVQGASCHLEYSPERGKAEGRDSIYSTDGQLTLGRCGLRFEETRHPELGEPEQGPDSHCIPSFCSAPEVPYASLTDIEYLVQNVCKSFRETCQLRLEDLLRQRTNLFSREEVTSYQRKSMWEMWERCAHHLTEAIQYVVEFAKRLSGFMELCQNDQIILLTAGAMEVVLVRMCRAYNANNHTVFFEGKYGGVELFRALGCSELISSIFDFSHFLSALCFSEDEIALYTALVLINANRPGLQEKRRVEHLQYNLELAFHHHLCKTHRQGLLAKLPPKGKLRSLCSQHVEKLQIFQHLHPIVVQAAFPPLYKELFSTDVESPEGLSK
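Stable Schneider cell line, Gal4 DNA-binding domain fused to ROR gamma, UAS-luciferase. Cmpd 1 hr RT → CuSO4 700 uM final → 20 hr RT → luciferase reagent 10 min → luminescence.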
TDP1 cell noCPT: qHTS for Inhibitors of human tyrosyl-DNA phosphodiesterase 1 (TDP1): qHTS in cells in absence of CPT. DT40 Tdp1-/- hTDP1 cells, no CPT, ATP luminescence, 48 h. Potency, µM (series often up to 46.2 µM), actives largely listed as inhibitors. 15% of 420,000 active; further: nearly all actives have a fitted effect of over 55% in size
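No-CPT arm: Tdp1-/-;hTDP1 DT40 cells (400/well) plus compounds, incubated ≥48 hr at 37 °C. Readout CellTiter-Glo luminescence.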
DT40 TDP1 CPT: growth inhibition of DT40 Tdp1-/-;hTDP1 cells with camptothecin (screen for TDP1 inhibitors); chicken DT40 Tdp1-/-;hTDP1 cells + 20 nM CPT, ATP luminescence, 48 h; Potency, µM (highest dose often 46.2 µM), most hits filed as inhibitors; 12% of 420,000 active; AID 686979; further: nearly all actives have a fitted effect of over 55% in size
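Chicken DT40 Tdp1-/- cells stably complemented with human TDP1 were seeded at 400 cells/well in medium containing 20 nM camptothecin, exposed to pin-transferred compounds, and grown at 37 °C for at least 48 hr. Viability was read as ATP luminescence.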
TDP1 inh: inhibitors of human tyrosyl-DNA phosphodiesterase TDP1. AID 485290. 0.28% of 350,000 active. recombinant TDP1, AlphaScreen DNA substrate cleavage. Potency, µM (top dose mostly 130 µM), hits mostly inhibitors. Q9NUW8; further: nearly all actives have a fitted effect of over 40% in size
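Signal: AlphaScreen proximity between streptavidin donor and anti-FITC acceptor beads on intact substrate. Reaction: Tdp1 1 nM, substrate 15 nM final, 5 min RT after 15 min compound preincubation.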
Hits are given with their value; – = inactive; ? = inconclusive; · = no result given; [ ] = dose if it differs, or a comment. Most compounds without a hit are left out; they make up all but 19% or so of the library. The call rests on the fitted dose curve; in most records, active means well fitted curve in the direction sought with a large enough effect; inconclusive means small, poorly fitted or top-dose-only effect, or another doubt; inactive means no such curve, though single readings can be large; an effect the other way counts as inactive or inconclusive.

SMILES	Gal4-VP16 FLuc	RORgamma inh	TDP1 cell noCPT	DT40 TDP1 CPT	TDP1 inh
COc1cc(CN(C(=O)c2ccco2)c2ccc(C)cc2)ccc1O	–	–	–	–	–
COc1cccc(-c2nnc3n2N=C(C(C)(C)C)CS3)c1	?	–	9.2µM	16µM	–
COc1cccc(C(=O)Nc2ccc(NC(=O)C3CCCCC3C(=O)O)cc2)c1 (configuration not stated)	–	–	–	–	–
CC(Oc1ccc(Br)cc1Cl)C(=O)Nc1ccncc1 (configuration not stated)	?	–[1.91 µM]	5.17µM	8.2µM	·
COc1ccc(CC(=O)N2CCN(c3ccccc3OC)CC2)cc1	–	–	–	–	·
O=C(CSc1nc(-c2ccc(F)cc2)[nH]c1-c1ccccc1)NCC1CCCO1 (configuration not stated)	·	·	16.4µM	29.1µM	–
CCn1ccc2c(OCC(=O)Nc3ccc(C(C)=O)cc3)cccc2c1=O	·	·	9.2µM	?	–
O=C(NNc1cc(N2CCOCC2)nc(N2CCOCC2)n1)c1ccc(Cl)c(Cl)c1	?	14.1µM	?	?	–
Cc1cc(C)n(-c2ccc(C(=O)Nc3ccccn3)cc2)n1	?	–	?	?	–
Cc1ccc(/C=C2/CNC/C(=C/c3ccc(C)cc3)C2=O)cc1	·	·	13µM	7.31µM	·
CCOC(=O)c1c(-c2ccc(OC)c(OC)c2)csc1NC(=O)c1ccc(C)cc1	·	·	–	–	–
CCCCC(NC(C)=O)c1nc2ccccc2n1CCCC (configuration not stated)	·	–[0.365 µM]	2.06µM	4.11µM	–
O=C1C2C3C=CC(C3)C2C(=O)N1c1cccnc1 (configuration not stated)	–	–	–	–	–
CC1(C)Cc2c(cnn2-c2ccccc2)C(NC(=O)C2(C(N)=O)CC2)C1 (configuration not stated)	–	–	–	–	–
O=C(CNS(=O)(=O)c1ccccc1)OCC(=O)c1ccc(Br)cc1	–	–	–	–	–
Cc1cccc(-n2ncc(C(=O)N3CCN(C4CCCCC4)CC3)c2C2CCN(C(=O)OC(C)(C)C)CC2)c1	·	·	21µM	16µM	–
COc1ccc2[nH]c(=O)c(CN(C(=O)NC3CCCCC3)C3CCCC3)cc2c1	–	–	–	–	–
O=C(N/N=C\c1c(O)ccc2ccccc12)c1ccc(Cn2cccn2)o1	13µM	2.5µM	5.8µM	5.8µM	–
CCOc1ccc(Nc2nc(Cc3nnc(SCC(=O)c4ccc(C)c(C)c4)o3)cs2)cc1	–	?	16.4µM	29.1µM	–
CCCC1CC(C)(/C(C)=N\NC(N)=S)OC1=O (configuration not stated)	–	–	–	–	–
CCCCC1=CC2=CC(=O)C(C)(OC(=O)c3cccs3)C(=O)C2=CO1 (configuration not stated)	–	–	–	–	–
CCOC(=O)C1CCCN(CC(=O)Nc2ccc(C(=O)Nc3ccccc3OC)cc2)C1 (configuration not stated)	·	·	?	?	–
CC(=O)CSc1nnc(-c2ccncc2)n1C	–	–	–	–	–
COc1cccc(C(O)c2nc(-c3cccc4cccnc34)cs2)c1 (configuration not stated)	·	·	–	?	·
CC[n+]1c(/C=C/Nc2ccccc2)oc2ccccc21	–	–	14.6µM	14.6µM	–
SMILES	Gal4-VP16 FLuc	RORgamma inh	TDP1 cell noCPT	DT40 TDP1 CPT	TDP1 inh
COC(=O)[C@H](Cc1ccccc1)NC(=O)NCCc1ccc(S(N)(=O)=O)cc1	–	–	–	–	–
O=C(c1ccc2nc[nH]c2c1)N1CCN(c2ncc(C(F)(F)F)cc2Cl)CC1	?	?	18µM	15µM	–
COc1ccc(C)cc1NC(=O)CSc1nc(=O)n(Cc2cccnc2)c2c1CCC2	·	·	18µM	?	–
COC(=O)C1=C(C)N(Cc2ccccc2)C(=NCc2ccco2)N[C@H]1c1cccc(F)c1	·	·	18.4µM	11.6µM	–
O=C(NC1CCN(Cc2ccccc2)CC1)C1CCN(S(=O)(=O)c2ccccc2)CC1	–	?	?	–	·
Nc1ccc2nc(-c3ccccc3)c(-c3ccccc3)nc2c1	–	–	21µM	?	–
CCn1c(SCC(=O)Nc2ccc(NC(=O)c3ccco3)cc2)nnc1-c1cccs1	·	·	–	–	·
CCc1ccc(C(C)NC(=O)C2CCCO2)cc1 (configuration not stated)	–	–	–	–	–
COc1ccccc1/C=C/C(=O)NCC(=O)N/N=C/c1cc(Br)ccc1OC	–	12.6µM	?	?	–
COc1ccc(N2CCN(C(=O)c3ccc(CS(=O)(=O)c4ccc(OC)cc4)o3)CC2)cc1	–	–	–	–	–
CC(C)OC(=O)CC(=O)CSc1nc2c(cc1C#N)CCC2	?	?	8.2µM	?	–
CC(=O)c1ccc(NC(=S)NC(=O)Cc2ccc(Cl)cc2)cc1	–	?	–	–	·
CCCn1cnc2c(N)c(C)c(C)cc21	–	?	–	–	–
COc1ccc(N2C(=O)CSC23C(=O)N(Cc2cccc(C(F)(F)F)c2)c2ccccc23)cc1 (configuration not stated)	·	·	14.6µM	?	–
O=C(C1CCC(Cn2c(=S)[nH]c3ccccc3c2=O)CC1)N1CCOCC1 (configuration not stated)	?	11.2µM	–	–	–
C=CCN1C(=O)[C@@H]2Cc3c([nH]c4ccccc34)C(c3ccc(O)cc3)N2C1=S (some centres not stated)	–	–	16µM	?	·
CC(C)N(Cc1nc(-c2ccccc2)no1)C(=O)c1ccc(Br)o1	–	–	16µM	–	–
Cc1nc(C(F)(F)F)ccc1C(=O)Nc1ccccc1N1CCOCC1	–	–	–	–	–
Cc1ccc(O)c(C2=Nc3ccccc3N=C(c3cccs3)C2)c1	?	?	16µM	?	?
O=c1c[n+]([O-])c2ccccc2n1OCc1c(F)cccc1F	–	–	20.6µM	13µM	–
CCC(C)N(C(=O)CSc1ncnc2sccc12)C1CCS(=O)(=O)C1 (configuration not stated)	·	·	?	–	–
CCc1ccc(NC(=O)CSc2nc(=O)n(Cc3cccnc3)c3c2CCC3)cc1	·	·	16µM	?	–
CCCS(=O)(=O)NC(=O)C1(C)CCCN(C(=O)c2c(-c3ccccc3)noc2C)C1 (configuration not stated)	·	·	–	–	·
Cc1ccc(/C=N/Nc2ccc(F)cc2)s1	–	–	–	?	·
